According to PubChem BioAssay (NCATS):
Records with an inconclusive call do not appear. The source made the active and inactive calls. Calls follow the shape of the dose curve; as a rule, active = well fitted cell-killing curve with a large enough effect; inconclusive = small, poorly fitted or top-dose-only effect, or effect the other way; inactive = flat fitted curve, though single readings scatter.

Key:
Test in all cases: Primary qHTS to identify gynecologic anti-cancer compounds using libraries of approved drugs and bioactive compounds (AID 1345084); also: nearly all actives have a fitted effect of over 55% in size
[1] = tested on: C33A; conditions: Gynecologic cancer cell panel viability, ATPlite luminescence, 48 h; series mostly up to 57.5 µM
Procedure, shortened: (§1)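 Cells, 1,000 per well, plated 16 h, then exposed 48 h at 37 C to compounds. Viability by ATPlite luminescence after 15 min at room temperature.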

[2] = tested on: CASKI; conditions: Gynecologic cancer cell panel viability, ATPlite luminescence, 48 h; series mostly up to 57.5 µM
Procedure, shortened: as §1

[3] = tested on: Es-2; conditions: Gynecologic cancer cell panel viability, ATPlite luminescence, 48 h; series mostly up to 57.5 µM
Procedure, shortened: as §1

[4] = tested on: HeLa; conditions: Gynecologic cancer cell panel viability, ATPlite luminescence, 48 h; series mostly up to 57.5 µM
Procedure, shortened: as §1

[5] = tested on: Hek293T; conditions: Gynecologic cancer cell panel viability, ATPlite luminescence, 48 h, control line for the selectivity index; series mostly up to 57.5 µM
Procedure, shortened: as §1

[6] = tested on: JEG-3; conditions: Gynecologic cancer cell panel viability, ATPlite luminescence, 48 h; series mostly up to 57.5 µM
Procedure, shortened: as §1

[7] = tested on: OV90; conditions: Gynecologic cancer cell panel viability, ATPlite luminescence, 48 h; series mostly up to 57.5 µM
Procedure, shortened: as §1

[8] = tested on: PA-1; conditions: Gynecologic cancer cell panel viability, ATPlite luminescence, 48 h; series mostly up to 57.5 µM
Procedure, shortened: as §1

[9] = tested on: SKOV3; conditions: Gynecologic cancer cell panel viability, ATPlite luminescence, 48 h; series mostly up to 57.5 µM
Procedure, shortened: as §1

[10] = tested on: Tov-21-G; conditions: Gynecologic cancer cell panel viability, ATPlite luminescence, 48 h; series mostly up to 57.5 µM
Procedure, shortened: as §1

[11] = tested on: Tov112D; conditions: Gynecologic cancer cell panel viability, ATPlite luminescence, 48 h; series mostly up to 57.5 µM
Procedure, shortened: as §1

Measured: Potency

CC(C)(O)C1CCC(C)(C2CCC3(C)C4CCC5C(C)(C(=O)OC6OC(CO)C(O)C(O)C6O)C(O)CC(O)C56CC46CCC23C)O1 (stereo not drawn)
inactive: all assays above

CC1C(=O)OCC2=CCN3CCC(OC(=O)C(C)(O)C1(C)O)C23 (stereo not drawn)
inactive: all assays above

C[C@]12C=C[C@@]3(CCC4[C@](C)(CO)CCC[C@@]4(C)C3CC1)C2 (stereo partly drawn)
inactive: all assays above

COC(=O)/C=C/C12COC(C)(C)C1C(O)C(OC(C)=O)C1(C)C2CCC2(C)C(c3ccoc3)OC(=O)C3OC321 (stereo not drawn)
inactive: all assays above

C=CC1C(OC2OC(CO)C(O)C(O)C2O)OC=C2C(=O)N3C(C(=O)O)Cc4c([nH]c5ccccc45)C3CC21 (stereo not drawn)
inactive: all assays above

C=C(CO[C@@H]1O[C@H](CO[C@@H]2OC[C@](O)(CO)[C@H]2O)[C@@H](O)[C@H](O)[C@H]1O)C1Cc2cc(C(C)=O)ccc2O1 (stereo partly drawn)
inactive: all assays above

COc1cc(/C=C/C=O)cc(OC)c1O[C@@H]1O[C@H](CO)[C@@H](O)[C@H](O)[C@H]1O
inactive: all assays above

CCO[C@@H]1OC(=O)C[C@@H]1NC(=O)[C@@H]1CCCN1C(=O)[C@@H](NC(=O)c1ccc(N)c(Cl)c1)C(C)(C)C
inactive: all assays above

C[C@]1(CO)CCC[C@]2(C)C3=C(CCC12)COC3 (stereo partly drawn)
inactive: all assays above

CC1(C)CCCC2(C)C=C(C(=O)O)C(O)CC12 (stereo not drawn)
inactive: all assays above

C[C@@H]1C(=O)O[C@H]2[C@H](O)C34[C@H]5C[C@@H](C(C)(C)C)C36[C@@H](OC(=O)[C@@H]6O)O[C@@]4(C(=O)O5)[C@@]12O (stereo partly drawn)
inactive: all assays above

COc1cc(/C=C/CO)cc(OC)c1O[C@@H]1O[C@H](CO[C@@H]2O[C@H](CO)[C@@H](O)[C@H](O)[C@H]2O)[C@@H](O)[C@H](O)[C@H]1O
inactive: all assays above

C[C@@H]1[C@H]2[C@H](O[C@@H]3O[C@H](CO)[C@@H](O)[C@H](O)[C@H]3O)OC=C(C(=O)O)[C@H]2C[C@@H]1O
inactive: all assays above
